# Source: PubChem BioAssay AID1788 (Vanderbilt High Throughput Screening Facility, 2009)
# Values without a mark were called inactive. How the calls were made is not given here.
# Test system: Rolipram (rat)
# Experiment: PubChem AID 1788
# Details: MDS Pharma lead profiling panel, radioligand binding, at 10 µM, stronger effect = higher value
smiles,measurement,value
CCOC(=O)N1CCC(NCCNC(=O)c2ccccc2C)CC1,inhibition,-2%
